In PubChem BioAssay (NCATS) one finds Potency data, which are given here for 40 compounds.

Inconclusive results are not listed. Where a call stands in place of a potency, no number is given. Activity calls are given as the source filed them. The call rests on the fitted dose curve; in most records, active means well fitted cell-killing curve with a large enough effect; inconclusive means small, poorly fitted or top-dose-only effect; inactive means flat fitted curve, though single readings scatter.
Potency means the concentration at half of the fitted maximal effect.

A short description of the test: Cell Viability - LYMP2-012 (AID 982).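 Further: cells exposed to compound for one day before reading; nearly all actives have a fitted effect of over 55% in size.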 The conditions noted are these: LYMP2-012 lymphoblastoid cell viability qHTS; series mostly up to 92.2 µM. From the text:
NIH Chemical Genomics Center [NCGC]
NIH Molecular Libraries Screening Centers Network [MLSCN]
National Institutes of Environmental Health Sciences [NIEHS]
National Toxicology Program [NTP]
We have developed a 1536-well cell-based assay for quantitative high throughput screening (qHTS) against a number of cell lines to determine in vitro cytotoxicity of small molecules. This particular assay uses a human lymphoblastoid cell line (LYMP2-012) purchased from Coriell Institute for Medical Research.
NCGC Assay Protocol Summary:
The CellTiter-Glo luminescent cell viability assay (Promega) is a homogeneous method to measure the number of viable cells in culture. The end point readout of this assay is based on quantitation of intracellular ATP, an indicator of metabolic activity, using the luciferase reaction. Luciferase catalyzes the oxidation of beetle Luciferin to oxyluciferin and light in the presence of ATP. The luminescent signal is proportional to amount of ATP present.
Using the CellTiter-Glo luminescent cell viability assay, the amount of cellular ATP was measured in the lymphoblastoid cell line with complete culture medium following compound treatment for 24 hours. The assay was performed in opaque white Kalypsys 1536-well plates. In the screen, tetraoctylammonium bromide was used as positive control. Library compounds were measured for their ability to cause acute toxicity in the cell line, as reflected by a decrease in intracellular ATP levels, in a concentration-dependent manner. […] AC50 values were determined from concentration-response data modeled with the standard Hill equation.
qHTS protocol for CellTiter Glo lymphoblastoid cellular assay
[Step] [Parameter] [Value] [Description]
1. Reagent; 5 uL; 2500 lymphoblastoid cells/well
2. Time; 5 hr; 37 C incubation
4. Controls; 23 nL; Tetraoctylammonium bromide 6.4pM to 92 uM
5. Time; 24 hr; 37 C incubation
6. Reagent; 5 uL; CellTiter Glo reagent
7. Time; 30 min; Room Temperature
8. Detection; Luminescence; Viewlux plate reader
Keywords: cell viability, cytotoxicity, lymphoblastoid cell line, luminescence, NTPHTS, NTPHTS_NCGC, NIEHS, DSSTox, MLSMR, MLSCN, NIH Roadmap, qHTS, NCGC
With `C=CC(=O)OCCCCCCOC(=O)C=C`, the Potency was 39.8 µM (active). `COc1cc(-c2ccc(N=C=O)c(OC)c2)ccc1N=C=O`: the Potency entry was “inactive”. With `CC(=O)OCc1ccc2c(c1)OCO2`, the Potency result was “inactive”.

On to `OC1CCCCC1`, for which the Potency entry was “inactive”. As for `CCOc1ccc2nc(N)sc2c1`, the Potency result is “inactive”. Take `O=C(OCc1ccccc1)c1ccccc1O`: the Potency result is “inactive”.

For the compound `O=[N+]([O-])c1cc(Cl)c(Cl)c(Cl)c1Cl`, the Potency result is “inactive”. As to `C=CC(C)(O)CCCC(C)CCCC(C)CCCC(C)C` (stereo not given), the Potency result was “inactive”.

On to `CN(C)c1ccc(C(=N)c2ccc(N(C)C)cc2)cc1`, for which the Potency was 39.8 µM (active).

In the case of `CC(CCC(=O)O)(c1ccc(O)cc1)c1ccc(O)cc1`, the Potency result is “inactive”. Consider `CC/C=C/C/C=C/C/C=C/CCCCCCCC(=O)OCC`, for which the Potency is 39.8 µM (active).

In the case of `O=[N+]([O-])c1ccccc1Nc1ccccc1`, the Potency entry is “inactive”.

Consider `Nc1ccc2c(c1)C(=O)c1ccccc1C2=O`, for which the Potency entry is “inactive”. For `Cc1ccc(C(=O)O)cc1[N+](=O)[O-]` the value was “inactive”; for `CC(=O)CC(=O)Nc1ccccc1`, “inactive”; for `Cc1cc2nc(N)sc2cc1C`, “inactive”. Take `CC(=O)OC(C(=O)c1ccccc1)c1ccccc1` (stereo not given): the Potency entry is “inactive”. For `C/C=C/C=C/C=O`, the Potency is 31.6 µM (active).

In the case of `O=C(O)/C=C/c1ccc(/C=C/C(=O)O)cc1`, the Potency entry is “inactive”. In the case of `C[C@@H]1CC2(OC(O)[C@]3(C)O[C@H]23)O[C@H]2C[C@@]3(C)[C@@H]4CC[C@H]5C(C)(C)C(O[C@@H]6OC[C@@H](O)[C@H](O)[C@H]6O)CC[C@@]56C[C@@]46CC[C@]3(C)[C@@H]12` (stereo not given in full), the Potency was 50.1 µM (active). For `Nc1ccc(N)c(Cl)c1`, the Potency result is “inactive”.

As for `Nc1cc(C(=O)O)c(O)c(S(=O)(=O)O)c1`, the Potency entry was “inactive”. In the case of `NC(=O)c1ccc([N+](=O)[O-])cc1`, the Potency entry is “inactive”.

For the compound `Cc1c(N)cccc1Cl`, the Potency result was “inactive”. Consider `O=c1[nH]ncc2ccccc12`, for which the Potency result was “inactive”. For `Cc1cc(=O)oc2cc(O)cc(O)c12` the value was “inactive”; for `CC1=C(/C=C/C(C)=C/C=C/C(C)=C/C=O)C(C)(C)CCC1`, 50.1 µM (active); for `Oc1cc(Cl)cc(Cl)c1Cl`, “inactive”. In the case of `Cc1cccnc1`, the Potency result is “inactive”. As for `COc1ccc(C(=O)Nc2ccccc2)cc1[N+](=O)[O-]`, the Potency result was “inactive”. `OCC(CO)(CBr)CBr`: the Potency result was “inactive”. Turning to `c1ccc(SCCSc2ccccc2)cc1`, the Potency result was “inactive”. As to `S=C(NC1CCCCC1)NC1CCCCC1`, the Potency entry is “inactive”. `Brc1ccc(-c2ccccc2)cc1`: the Potency result was “inactive”. For `Cc1ccc(N)cc1[N+](=O)[O-]`, the Potency result is “inactive”.

As to `COc1ccc([N+](=O)[O-])cc1N`, the Potency result was “inactive”.

Consider `Nc1ccccc1O`, for which the Potency result is “inactive”. For `COc1ccc(C)cc1N` the value was “inactive”. As for `c1ccc(COCc2ccccc2)cc1`, the Potency entry is “inactive”. As to `CC(C)S`, the Potency entry is “inactive”.
